# PubChem BioAssay (NCI)
# About 83,000 compounds went through this panel and 20% of them were active in at least one assay; those are over-represented in the sample as a whole.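 Testing used 96-well plates and a 48-hour single-concentration exposure. Example: -40 means 40% of the starting cells died.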 Values without a mark were called inactive. Activity calls are given as the source filed them. Rule for the calls: active = growth percent below 10; inactive = the rest.
# Experiments:
# Assay in all cases: NCI-60 one-dose screen, 48 h (100 = growth as untreated, 0 = no growth, -100 = all killed)
# Conditions in all cases: 10 µM unless noted
# NCI-H23 lung = test system: NCI-H23 lung
# NCI-H226 lung = test system: NCI-H226 lung
# NCI-H322M lung = test system: NCI-H322M lung
# HOP-62 NSCLC = test system: HOP-62 NSCLC
# NCI-H460 lung = test system: NCI-H460 lung
# HOP-92 NSCLC = test system: HOP-92 NSCLC
# NCI-H522 lung = test system: NCI-H522 lung
# A549/ATCC NSCLC = test system: A549/ATCC NSCLC
# 786-0 renal = test system: 786-0 renal
# COLO 205 colon = test system: COLO 205 colon
SMILES,growth (NCI-H23 lung),growth (NCI-H226 lung),growth (NCI-H322M lung),growth (HOP-62 NSCLC),growth (NCI-H460 lung),growth (HOP-92 NSCLC),growth (NCI-H522 lung),growth (A549/ATCC NSCLC),growth (786-0 renal),growth (COLO 205 colon)
CC(=O)Nc1ccc(O)c(C)c1,99.8%,95%,100%,98%,104%,100%,93.5%,88.1%,105%,109%
Cc1ccc(OC(=O)c2ccccc2)cc1,114%,100%,123%,97.7%,106%,130%,91.8%,98.7%,112%,96.1%
O=S(=O)(O)c1cccc2cccnc12,100%,107%,122%,101%,112%,102%,97.4%,106%,105%,127%
O=C(NCCc1ccccc1)/C(=C\c1ccc(Cl)cc1Cl)NC(=O)c1ccccc1,91.2%,101%,101%,98.7%,97.1%,80.5%,90%,101%,107%,92.9%
COc1cccc(C(=O)O)c1OC,109%,89.8%,95.6%,89.4%,101%,92.5%,87.2%,98.1%,96%,101%
CCN(C(C)=O)c1ccc([N+](=O)[O-])cc1,101%,99.3%,103%,95.4%,104%,98.7%,104%,91.8%,102%,110%
O=C(O)Cc1ccccn1,102%,102%,102%,109%,108%,99.1%,100%,106%,102%,97.8%
NNc1ncnc2c1ncn2C1OC(CO)C(O)C1O (stereo not given),66%,55.8%,40%,15%,2.13% (active),34.9%,20.1%,18%,35.9%,40.4%
Cc1ccc(/C=N/NC(N)=S)s1,99.7%,99.1%,98.9%,102%,103%,100%,105%,109%,109%,104%
OC(CCN1CCCCC1)(c1ccccc1)c1ccccc1,98.6%,104%,97.6%,110%,116%,85.6%,98.4%,104%,98.1%,103%
O=C(O)C1CSC(c2ccccc2)N1 (stereo not given),95%,97%,98.8%,89.5%,98.5%,111%,79.4%,100%,112%,84.6%
O=c1cc(C(F)(F)F)[nH]c(=S)[nH]1,103%,112%,101%,100%,112%,126%,99.4%,98.1%,104%,109%
O=S(=O)(c1ccc(NC(=S)NCc2cccnc2)cc1)N1CCCCC1,87%,86.7%,91.4%,83.1%,63%,86.2%,19.1%,65.2%,93.8%,63%
COc1cccc(C(=O)NNC(=O)c2cccc3ccccc23)c1,107%,105%,122%,97.7%,117%,97.2%,102%,96%,104%,108%
CC(=O)OCC1OC(n2cnc3c(=S)nc(N)[nH]c32)C(OC(C)=O)C1OC(C)=O (stereo not given),88.3%,68.2%,77.3%,49.3%,67.2%,28.4%,83.5%,105%,66%,120%
CC(=O)NC(CCc1ccc(Cl)c(Cl)c1)c1cccc(O)c(=O)c1 (stereo not given),21.8%,-13.8% (active),5% (active),10.3%,3.68% (active),4.89% (active),15.7%,8.58% (active),10.2%,16.7%
COc1ccc(NNS(=O)(=O)O)cc1,98.3%,95%,116%,85.1%,105%,80.3%,96%,95.3%,103%,104%
COc1ccc2c(c1)Nc1ccccc1S2,104%,108%,101%,105%,109%,78.5%,98.9%,104%,98.7%,111%
COc1cc(C(=O)O)c(O)c(C(C)(C)C)c1,102%,102%,107%,104%,105%,88.2%,106%,102%,101%,107%
CC(=O)C1C(=O)C(=O)N(c2cccc([N+](=O)[O-])c2)C1=O (stereo not given),99%,92.3%,114%,105%,105%,95.6%,104%,109%,96.8%,111%
NC(=S)N/N=C/c1ccc(OC(=O)COc2ccc(Cl)cc2)cn1,33.5%,93.5%,42.5%,53%,69.7%,66.9%,43.3%,107%,32.5%,84.7%
Cc1nc(O)cc(=O)[nH]1,108%,111%,99.3%,112%,104%,76.3%,103%,109%,114%,115%
CC(=O)Nc1ccc(/C=C2\SC(=S)N(/C=C(\C(C)=O)C(N)=O)C2=O)cc1,97.5%,86.2%,102%,82.5%,99.4%,68.2%,84.2%,84.9%,88.1%,92.1%
O=S(=O)(O)c1cccnc1,115%,105%,84.6%,114%,109%,142%,109%,125%,103%,105%
COc1ccc(C)cc1NC(=O)SC(C)C,102% [100 µM],89.6% [100 µM],104% [100 µM],97% [100 µM],103% [100 µM],103% [100 µM],88.7% [100 µM],104% [100 µM],102% [100 µM],132% [100 µM]
CCOC(=O)c1ccc(NC(C)=O)o1,105%,95%,108%,86.3%,87.2%,103%,95.2%,76.2%,105%,106%
CCOC(=O)N[C@H]1CCc2cc(OC)c(OC)c(OC)c2-c2ccc(SC)c(=O)cc21,27.4%,-7.68% (active),30.7%,30.1%,2.01% (active),29.4%,-8.99% (active),17.3%,15.6%,-4.99% (active)
CC(=O)OCC1CCC(COC(C)=O)CC1 (stereo not given),95.5%,105%,96.6%,90.8%,110%,125%,67.4%,79.7%,95.3%,120%
CCCCCCCCCc1ccc(OC(C)=O)cc1,105%,99.7%,96.8%,113%,103%,98.2%,99.4%,98.9%,101%,113%
CCCCCCCCNC(=O)C(C)C,94.6%,96.4%,107%,104%,98.3%,90%,92.5%,102%,107%,108%
